Laboratory results as given in PubChem BioAssay (Tox21).
Records with an inconclusive call do not appear. Calls of active or inactive are those of the source. Unless noted, calls follow the shape of the dose curve; as a rule, active = well fitted curve in the direction sought with a large enough effect in the repeat runs; inconclusive = weak or mixed curves; inactive = no such curve, though single readings can be large; an effect the other way counts as inactive or inconclusive.

Tests used:
[1] = qHTS assay to identify small molecule agonists of the vitamin D receptor (VDR) signaling pathway - cell viability counter screen (AID 743224); also: series mostly up to about 63 µM; % is scaled to controls: 0 for no effect and ±100 for the full control effect; nearly all actives have a fitted effect of over 50% in size
Summary of the method: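 In parallel with the bla FRET readout, cytotoxicity toward VDR-bla cells after 16 h compound exposure was assessed by CellTiter-Glo, with luminescence recorded after a 30 min room-temperature incubation.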

[2] = qHTS assay to identify small molecule antagonists of the vitamin D receptor (VDR) signaling pathway - cell viability counter screen (AID 743225); also: % is scaled to controls: 0 for no effect and ±100 for the full control effect; nearly all actives have a fitted effect of over 50% in size
Summary of the method: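 Compounds were pinned onto VDR-bla HEK 293T cells together with 1-alpha,25-dihydroxyvitamin D3 at 3 nM final. After 16 h at 37C and 5% CO2 plus the reporter readout, cell viability was measured by CellTiter-Glo luminescence (30 min, room temperature).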

[3] = qHTS assay to identify small molecule agonists of the NFkB signaling pathway (AID 1159509; active = well fitted curve in the direction sought with a large enough effect in the signal ratio in the repeat runs, not every such curve was filed as active; the % refers to the signal ratio; also: series mostly up to about 61 µM; % is scaled to controls: 0 for no effect and ±100 for the full control effect)
Summary of the method: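 Beta-lactamase reporter assay run in quantitative high-throughput format on an NF-kB-responsive ME-180 line, with 5 hr compound treatment and a FRET-based blue/green fluorescence readout.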

[4] = qHTS assay to identify small molecule agonists of the NFkB signaling pathway - cell viability counter screen (AID 1159515; calls by dose curve; also: series mostly up to about 61 µM; % is scaled to controls: 0 for no effect and ±100 for the full control effect; nearly all actives have a fitted effect of over 55% in size)
Summary of the method: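 Plate 2,000 NFkB-bla ME-180 cells/well; incubate overnight. Add compounds, 5 hr at 37 C. Add FRET substrate, 1.5 hr RT. Add CellTiter-Glo, 30 min RT; read luminescence.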

[5] = qHTS assay to identify small molecule agonists of the endoplasmic reticulum stress response signaling pathway (AID 1159516; active = well fitted activation curve with a large enough effect in the signal ratio in the repeat runs, not every such curve was filed as active; the % refers to the signal ratio; also: % is scaled to controls: 0 for no effect and ±100 for the full control effect)
Summary of the method: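 Beta-lactamase expression from the ER stress response element in HeLa reporter cells is quantified with the LiveBLAzer B/G FRET substrate, read at 405 nm excitation after 2 hr at room temperature, following 5 hr compound treatment at 37 C.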

[6] = qHTS assay to identify small molecule agonists of the endoplasmic reticulum stress response signaling pathway - cell viability counter screen (AID 1159517; calls by dose curve; also: series mostly up to about 61 µM; % is scaled to controls: 0 for no effect and ±100 for the full control effect; nearly all actives have a fitted effect of over 50% in size)
Summary of the method: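 After overnight attachment, ESRE-bla HeLa cells were treated with Tox21 library compounds for 5 hr. CellTiter-Glo luminescence, read 30 min post-addition at room temperature, reported viability.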

[7] = qHTS assay to identify small molecule antagonists of the retinoid-related orphan receptor gamma (ROR-gamma) signaling pathway - cell viability counter screen (AID 1159520); also: % is scaled to controls: 0 for no effect and ±100 for the full control effect; nearly all actives have a fitted effect of over 50% in size
Summary of the method: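 Cytotoxicity was read from cellular ATP (CellTiter-Glo luminescence) after 16 hr at 37 C with 1 uM doxycycline induction. The inducer was added 2 hr after compound transfer to Tet-on ROR gamma CHO cells.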

[8] = target: Nuclear receptor ROR-gamma (Homo sapiens) (UniProt P51449); assay: qHTS assay to identify small molecule antagonists of the retinoid-related orphan receptor gamma (ROR-gamma) signaling pathway (AID 1159521)
Summary of the method: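 Test compounds were applied to Tet-on RORγ CHO cells 2 h ahead of doxycycline hyclate (1 uM final). Luciferase reporter activity was quantified by luminescence after 16 h at 37 C and 5% CO2.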

[9] = qHTS assay to identify small molecule agonists of the AP-1 signaling pathway - cell viability counter screen (AID 1159525; calls by dose curve; also: nearly all actives have a fitted effect of over 55% in size)
Summary of the method: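 Intracellular ATP by Cell Titer Glo luminescence (30 min, RT) in the same ME-180 AP-1-bla wells after the 5 h compound exposure at 37 °C. Normalised to tetra n-octyl ammonium bromide and DMSO controls.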

[10] = qHTS assay to identify small molecule agonists of the AP-1 signaling pathway (AID 1159526; calls by dose curve; also: % is scaled to controls: 0 for no effect and ±100 for the full control effect)
[11] = target: Retinoic acid receptor RXR-alpha (Homo sapiens) (UniProt P19793); assay: qHTS assay to identify small molecule agonists of the RXR signaling pathway (AID 1159527; calls by dose curve; also: % is scaled to controls: 0 for no effect and ±100 for the full control effect; nearly all actives have a fitted effect of over 35% in size)
Chain of Retinoic acid receptor RXR-alpha (Homo sapiens) (P19793 whole entry, looked up): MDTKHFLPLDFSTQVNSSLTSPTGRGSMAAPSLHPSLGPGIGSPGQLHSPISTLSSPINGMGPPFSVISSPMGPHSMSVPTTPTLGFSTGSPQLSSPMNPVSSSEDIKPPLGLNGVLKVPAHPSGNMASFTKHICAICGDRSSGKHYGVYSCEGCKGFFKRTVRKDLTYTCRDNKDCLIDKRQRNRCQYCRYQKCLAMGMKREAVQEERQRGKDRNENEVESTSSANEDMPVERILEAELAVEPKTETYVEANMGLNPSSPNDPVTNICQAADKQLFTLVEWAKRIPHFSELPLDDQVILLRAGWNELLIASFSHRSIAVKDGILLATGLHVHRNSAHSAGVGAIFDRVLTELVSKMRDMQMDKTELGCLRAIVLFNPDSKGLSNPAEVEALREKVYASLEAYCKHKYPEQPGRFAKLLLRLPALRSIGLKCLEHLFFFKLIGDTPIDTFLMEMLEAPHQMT
Summary of the method: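 Using 9-cis retinoic acid as the reference agonist, chemicals were tested in HEK 293T cells […] for 16 hr; substrate loading lasted 2 hr at room temperature.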

[12] = qHTS assay to identify small molecule agonists of the RXR signaling pathway - cell viability counter screen (AID 1159529)
Summary of the method: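 Compounds dissolved in DMSO were pinned onto HEK 293T cells carrying a beta-lactamase reporter under RXR-alpha control and incubated 16 hr. Cytotoxicity was then quantified by CellTiter-Glo luminescence.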

[13] = qHTS assay to identify small molecule antagonists of the retinoid acid receptor (RAR) signaling pathway - cell viability counter screen (AID 1159551); also: % is scaled to controls: 0 for no effect and ±100 for the full control effect; nearly all actives have a fitted effect of over 35% in size
Summary of the method: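 Viability of C3RL4 cells is quantified from ATP by luminescence after 6 h treatment at 37 C with compounds and 1 uM retinol.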

[14] = qHTS assay to identify small molecule antagonists of the retinoic acid receptor (RAR) signaling pathway (AID 1159552)
Summary of the method: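 Test chemicals and DMSO controls were pin-transferred onto C3RL4 cells a day after seeding; retinol (1 uM final) followed at once. Luminescent reporter output was quantified after 6 hr of co-incubation and 30 min with detection reagent.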

[15] = qHTS assay to identify small molecule agonists of the retinoic acid receptor (RAR) signaling pathway (AID 1159553); also: % is scaled to controls: 0 for no effect and ±100 for the full control effect
Summary of the method: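 Compounds dissolved in DMSO were pinned onto C3RL4 cells seeded the previous day, and plates were held 6 hr at 37 C. RARE-driven luciferase output was then read by luminescence.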

[16] = qHTS assay to identify small molecule antagonists of the estrogen related receptor (ERR) signaling pathway from Tox21 library - cell viability counter screen (AID 1224834); also: % is scaled to controls: 0 for no effect and ±100 for the full control effect; nearly all actives have a fitted effect of over 30% in size
Summary of the method: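 In this quantitative HTS format, ERR cells receive compounds in DMSO and are incubated for 17.5 h at 37 C. Live-cell protease activity is then detected with CellTiter-Fluor.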

C[C@@H]1O[C@@H](O[C@@H]2[C@@H](O)[C@H](OCCc3ccc(O)c(O)c3)O[C@H](CO[C@@H]3O[C@H](CO)[C@@H](O)[C@H](O)[C@H]3O)[C@H]2OC(=O)/C=C/c2ccc(O)c(O)c2)[C@H](O)[C@H](O)[C@H]1O
inactive: Potency [1] | outcome [2] | outcome [3] | outcome [4] | outcome [5] | Potency [6] | outcome [7] | outcome [8] | outcome [9] | outcome [10] | Potency [11] | outcome [12] | outcome [13] | outcome [14] | Potency [15]

CCCCOC(=O)c1ccccc1
inactive: Potency [1] | outcome [2] | outcome [3] | outcome [4] | outcome [5] | Potency [6] | outcome [7] | outcome [8] | outcome [9] | outcome [10] | Potency [11] | outcome [12] | outcome [13] | outcome [14] | Potency [15]

O=S(=O)(O)CCN1CCN(CCO)CC1
inactive: Potency [1] | outcome [2] | outcome [3] | outcome [4] | outcome [5] | Potency [6] | outcome [7] | outcome [8] | outcome [9] | outcome [10] | Potency [11] | outcome [12] | outcome [13] | Potency [16]

CC(C)(C)NC(N)=O
inactive: Potency [1] | outcome [2] | outcome [3] | outcome [4] | outcome [5] | Potency [6] | outcome [7] | outcome [8] | outcome [9] | outcome [10] | Potency [11] | outcome [12] | outcome [13] | Potency [16]

CC(S)C(=O)NCC(=O)O (stereo not drawn)
inactive: Potency [1] | outcome [2] | outcome [3] | outcome [4] | outcome [5] | Potency [6] | outcome [7] | outcome [8] | outcome [9] | outcome [10] | Potency [11] | outcome [12] | outcome [13] | Potency [16]

CN(C)CCOCCO
inactive: Potency [1] | outcome [3] | outcome [4] | outcome [5] | Potency [6] | outcome [7] | outcome [8] | outcome [9] | outcome [10] | Potency [11] | outcome [12] | outcome [13] | Potency [16]

CCn1ccc(NS(=O)(=O)c2ccc(N)cc2)nc1=O
inactive: Potency [1] | outcome [2] | outcome [3] | outcome [4] | outcome [5] | Potency [6] | outcome [7] | outcome [8] | outcome [9] | outcome [10] | Potency [11] | outcome [12] | outcome [13] | Potency [16]

CCC(C)(CCC(C)C)C(=O)O (stereo not drawn)
inactive: Potency [1] | outcome [2] | outcome [3] | outcome [4] | outcome [5] | Potency [6] | outcome [7] | outcome [8] | outcome [9] | outcome [10] | Potency [11] | outcome [12] | outcome [13] | Potency [16]

CC(C)(C)c1nnc(NS(=O)(=O)c2ccc(N)cc2)s1
inactive: Potency [1] | outcome [2] | outcome [3] | outcome [4] | outcome [5] | Potency [6] | outcome [7] | outcome [8] | outcome [9] | outcome [10] | Potency [11] | outcome [12] | outcome [13] | Potency [16]

COCCOCCOCCOCCOCCO
inactive: Potency [1] | outcome [2] | outcome [3] | outcome [4] | outcome [5] | Potency [6] | outcome [7] | outcome [8] | outcome [9] | outcome [10] | Potency [11] | outcome [12] | outcome [13] | Potency [16]

Cc1ccc(C=O)cc1C
inactive: Potency [1] | outcome [2] | outcome [3] | outcome [4] | outcome [5] | Potency [6] | outcome [7] | outcome [8] | outcome [9] | outcome [10] | Potency [11] | outcome [12] | outcome [13] | Potency [16]

COc1cc2c(cc1OC)C(=O)CC2
inactive: Potency [1] | outcome [2] | outcome [3] | outcome [4] | outcome [5] | Potency [6] | outcome [7] | outcome [8] | outcome [9] | outcome [10] | Potency [11] | outcome [12] | outcome [13] | Potency [16]

C[Si](C)(C)C
inactive: Potency [1] | outcome [2] | outcome [3] | outcome [4] | outcome [5] | Potency [6] | outcome [7] | outcome [8] | outcome [9] | outcome [10] | Potency [11] | outcome [12] | outcome [13] | Potency [16]

CCCOC(OCCC)OCCC
inactive: Potency [1] | outcome [2] | outcome [3] | outcome [4] | outcome [5] | Potency [6] | outcome [7] | outcome [8] | outcome [9] | outcome [10] | Potency [11] | outcome [12] | outcome [13] | Potency [16]

CCOC(=O)c1ccc(OC(=O)CCCCCN=C(N)N)cc1
inactive: Potency [1] | outcome [2] | outcome [3] | outcome [4] | outcome [5] | Potency [6] | outcome [7] | outcome [8] | outcome [9] | outcome [10] | Potency [11] | outcome [12] | outcome [13] | Potency [16]

CCCCCCCC/C=C\CCCCCCCC(=O)OCCCC
inactive: Potency [1] | outcome [2] | outcome [3] | outcome [4] | outcome [5] | Potency [6] | activity, negative = cytotoxicity [7] -6.58% [at 19 µM] | activity change, negative = inhibition [8] 12% [at 19 µM] | viability change, negative = cytotoxic [9] -3.05% [at 15.8 µM] | activation [10] -1.59% [at 15.8 µM] | activation [11] 2.43% [at 15.8 µM] | activity change, negative = cytotoxicity [12] 1.56% [at 15.8 µM] | activity change, negative = cytotoxicity [13] -0.376% [at 19 µM] | viability change, negative = cytotoxic [16] -0.0583% [at 19 µM]

Nc1ccc(S(=O)(=O)Nc2ccc(Cl)nn2)cc1
inactive: Potency [1] | outcome [2] | outcome [3] | outcome [4] | outcome [5] | Potency [6] | outcome [7] | outcome [8] | outcome [9] | outcome [10] | Potency [11] | outcome [12] | outcome [13] | Potency [16]

CCC(CC)CO
inactive: Potency [1] | outcome [2] | outcome [3] | outcome [4] | outcome [5] | Potency [6] | outcome [7] | outcome [8] | outcome [9] | outcome [10] | Potency [11] | outcome [12] | outcome [13] | Potency [16]
